According to the supplement of paper PMC12067093, “Discovery and optimisation of a covalent ligand for TRIM25 and its application to targeted protein ubiquitination” (Chemical Science, 2025):
Targets with the largest changes are over-represented here; the source holds about 21,000 in all.
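Further: competitive chemoproteomic profiling in live THP-1 cells with an iodoacetamide desthiobiotin (IA-DTB) probe, comparing probe-labelled peptide intensities in compound-treated cells against DMSO-treated controls.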

Chain of UniProt Q13177 (Q13177 whole entry): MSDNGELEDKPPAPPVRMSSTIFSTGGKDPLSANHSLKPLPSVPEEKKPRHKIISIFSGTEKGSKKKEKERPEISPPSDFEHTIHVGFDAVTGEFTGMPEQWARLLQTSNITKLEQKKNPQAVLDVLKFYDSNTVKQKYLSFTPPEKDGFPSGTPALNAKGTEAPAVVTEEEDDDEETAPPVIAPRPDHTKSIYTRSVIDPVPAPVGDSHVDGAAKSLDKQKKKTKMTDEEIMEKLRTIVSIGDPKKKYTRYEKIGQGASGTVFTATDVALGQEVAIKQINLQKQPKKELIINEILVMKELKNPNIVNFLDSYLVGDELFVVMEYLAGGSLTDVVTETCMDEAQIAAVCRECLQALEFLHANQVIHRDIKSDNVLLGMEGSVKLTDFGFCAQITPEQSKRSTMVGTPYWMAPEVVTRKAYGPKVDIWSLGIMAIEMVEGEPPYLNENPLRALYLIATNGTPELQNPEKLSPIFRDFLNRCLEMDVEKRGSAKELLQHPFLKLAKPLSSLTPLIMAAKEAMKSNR
Chain of UniProt Q9Y6K5 (Q9Y6K5 whole entry, looked up): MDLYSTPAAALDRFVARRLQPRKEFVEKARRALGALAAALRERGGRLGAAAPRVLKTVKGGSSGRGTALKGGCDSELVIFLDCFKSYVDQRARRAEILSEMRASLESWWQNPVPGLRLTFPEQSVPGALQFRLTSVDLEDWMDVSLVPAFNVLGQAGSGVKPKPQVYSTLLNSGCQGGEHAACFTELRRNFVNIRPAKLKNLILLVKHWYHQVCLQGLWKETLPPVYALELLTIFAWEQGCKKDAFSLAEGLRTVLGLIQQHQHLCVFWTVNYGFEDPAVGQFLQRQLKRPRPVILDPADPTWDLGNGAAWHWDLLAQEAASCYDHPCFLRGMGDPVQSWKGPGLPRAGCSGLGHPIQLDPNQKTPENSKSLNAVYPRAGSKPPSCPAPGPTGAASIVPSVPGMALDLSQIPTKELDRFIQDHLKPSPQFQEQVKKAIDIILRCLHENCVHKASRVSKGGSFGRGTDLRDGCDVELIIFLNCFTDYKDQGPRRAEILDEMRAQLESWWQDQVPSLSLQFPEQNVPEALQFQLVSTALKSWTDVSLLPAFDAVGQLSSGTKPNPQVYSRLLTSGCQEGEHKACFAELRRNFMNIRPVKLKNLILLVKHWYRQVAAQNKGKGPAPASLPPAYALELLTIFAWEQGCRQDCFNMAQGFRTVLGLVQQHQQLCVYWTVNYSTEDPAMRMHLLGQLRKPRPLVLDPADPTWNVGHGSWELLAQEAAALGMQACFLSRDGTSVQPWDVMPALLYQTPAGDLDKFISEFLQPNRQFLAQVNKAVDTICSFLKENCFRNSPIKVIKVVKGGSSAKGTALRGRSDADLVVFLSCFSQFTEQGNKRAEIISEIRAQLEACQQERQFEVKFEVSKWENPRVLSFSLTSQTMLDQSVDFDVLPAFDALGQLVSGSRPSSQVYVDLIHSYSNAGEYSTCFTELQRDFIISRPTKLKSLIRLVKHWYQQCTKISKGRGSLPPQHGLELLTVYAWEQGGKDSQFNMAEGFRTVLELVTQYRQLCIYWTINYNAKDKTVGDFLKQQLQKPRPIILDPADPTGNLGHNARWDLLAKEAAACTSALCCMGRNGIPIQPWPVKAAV
Chain of UniProt Q8NI08 (Q8NI08 whole entry, looked up): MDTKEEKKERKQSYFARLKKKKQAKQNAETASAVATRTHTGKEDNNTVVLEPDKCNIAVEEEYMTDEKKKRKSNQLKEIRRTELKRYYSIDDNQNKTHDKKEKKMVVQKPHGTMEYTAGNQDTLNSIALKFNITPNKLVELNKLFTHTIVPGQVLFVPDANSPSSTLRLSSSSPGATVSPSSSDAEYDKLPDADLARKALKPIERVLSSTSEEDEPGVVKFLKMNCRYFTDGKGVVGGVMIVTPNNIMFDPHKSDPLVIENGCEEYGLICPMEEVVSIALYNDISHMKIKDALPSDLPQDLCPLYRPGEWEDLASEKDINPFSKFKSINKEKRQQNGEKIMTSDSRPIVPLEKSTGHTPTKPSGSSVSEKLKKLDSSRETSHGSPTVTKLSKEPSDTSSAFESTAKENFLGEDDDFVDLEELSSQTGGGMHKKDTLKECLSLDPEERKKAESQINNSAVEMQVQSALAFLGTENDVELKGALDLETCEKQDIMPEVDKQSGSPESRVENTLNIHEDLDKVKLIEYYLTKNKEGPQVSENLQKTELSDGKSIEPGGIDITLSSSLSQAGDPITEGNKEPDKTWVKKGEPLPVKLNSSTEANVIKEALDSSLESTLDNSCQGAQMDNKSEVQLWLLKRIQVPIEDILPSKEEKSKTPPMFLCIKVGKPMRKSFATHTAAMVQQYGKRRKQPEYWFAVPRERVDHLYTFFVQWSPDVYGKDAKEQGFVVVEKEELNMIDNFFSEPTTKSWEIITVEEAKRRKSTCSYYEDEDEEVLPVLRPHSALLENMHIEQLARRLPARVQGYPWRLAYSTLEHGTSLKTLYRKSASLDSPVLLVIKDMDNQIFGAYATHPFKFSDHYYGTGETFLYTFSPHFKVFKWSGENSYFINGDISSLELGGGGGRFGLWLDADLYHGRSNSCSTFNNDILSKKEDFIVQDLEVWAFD
Chain of UniProt Q96P11 (Q96P11 whole entry, looked up): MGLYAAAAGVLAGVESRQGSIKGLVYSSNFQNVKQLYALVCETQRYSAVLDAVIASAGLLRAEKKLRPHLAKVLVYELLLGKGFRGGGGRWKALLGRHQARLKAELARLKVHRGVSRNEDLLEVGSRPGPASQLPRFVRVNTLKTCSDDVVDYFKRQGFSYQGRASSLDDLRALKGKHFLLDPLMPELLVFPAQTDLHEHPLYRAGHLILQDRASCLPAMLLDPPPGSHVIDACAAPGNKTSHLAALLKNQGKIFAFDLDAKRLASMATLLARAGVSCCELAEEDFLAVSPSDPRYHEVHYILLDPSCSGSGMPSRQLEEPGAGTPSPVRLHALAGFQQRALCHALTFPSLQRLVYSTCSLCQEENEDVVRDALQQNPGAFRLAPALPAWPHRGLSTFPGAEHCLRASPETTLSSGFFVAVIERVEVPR
Chain of UniProt Q9NR12 (Q9NR12 whole entry, looked up): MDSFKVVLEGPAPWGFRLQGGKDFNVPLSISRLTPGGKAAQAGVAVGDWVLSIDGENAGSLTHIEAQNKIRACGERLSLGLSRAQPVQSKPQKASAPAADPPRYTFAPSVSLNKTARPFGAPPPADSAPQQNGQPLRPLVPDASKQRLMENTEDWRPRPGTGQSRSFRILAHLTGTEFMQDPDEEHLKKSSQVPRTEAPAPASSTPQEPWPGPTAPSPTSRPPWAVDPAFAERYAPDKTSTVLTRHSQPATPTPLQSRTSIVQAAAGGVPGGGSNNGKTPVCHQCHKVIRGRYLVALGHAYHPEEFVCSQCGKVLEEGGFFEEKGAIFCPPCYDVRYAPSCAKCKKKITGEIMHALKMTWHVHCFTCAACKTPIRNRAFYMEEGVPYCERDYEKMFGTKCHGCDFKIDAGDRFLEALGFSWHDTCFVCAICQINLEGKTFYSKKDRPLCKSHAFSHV
Chain of UniProt P13674 (P13674 whole entry, looked up): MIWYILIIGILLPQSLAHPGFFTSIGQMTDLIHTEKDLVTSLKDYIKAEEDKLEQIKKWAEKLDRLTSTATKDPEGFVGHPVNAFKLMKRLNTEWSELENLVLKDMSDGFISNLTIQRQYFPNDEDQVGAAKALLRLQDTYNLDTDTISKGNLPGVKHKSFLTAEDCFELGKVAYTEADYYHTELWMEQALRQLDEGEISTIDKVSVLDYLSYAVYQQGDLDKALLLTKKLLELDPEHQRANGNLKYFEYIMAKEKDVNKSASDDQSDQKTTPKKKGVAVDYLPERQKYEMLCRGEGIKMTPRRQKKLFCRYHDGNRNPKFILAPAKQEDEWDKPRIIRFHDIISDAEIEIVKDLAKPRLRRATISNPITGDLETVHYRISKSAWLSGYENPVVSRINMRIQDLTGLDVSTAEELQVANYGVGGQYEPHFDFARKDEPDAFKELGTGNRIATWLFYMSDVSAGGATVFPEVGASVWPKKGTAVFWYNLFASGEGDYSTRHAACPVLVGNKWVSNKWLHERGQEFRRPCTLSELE
Chain of UniProt Q99497 (Q99497 whole entry, looked up): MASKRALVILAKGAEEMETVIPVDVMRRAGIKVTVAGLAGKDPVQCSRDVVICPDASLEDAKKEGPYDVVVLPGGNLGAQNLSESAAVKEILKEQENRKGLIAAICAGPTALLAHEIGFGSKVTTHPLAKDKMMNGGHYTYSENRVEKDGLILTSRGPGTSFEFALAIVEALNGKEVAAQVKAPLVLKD
Chain of UniProt Q5JVF3 (Q5JVF3 whole entry, looked up): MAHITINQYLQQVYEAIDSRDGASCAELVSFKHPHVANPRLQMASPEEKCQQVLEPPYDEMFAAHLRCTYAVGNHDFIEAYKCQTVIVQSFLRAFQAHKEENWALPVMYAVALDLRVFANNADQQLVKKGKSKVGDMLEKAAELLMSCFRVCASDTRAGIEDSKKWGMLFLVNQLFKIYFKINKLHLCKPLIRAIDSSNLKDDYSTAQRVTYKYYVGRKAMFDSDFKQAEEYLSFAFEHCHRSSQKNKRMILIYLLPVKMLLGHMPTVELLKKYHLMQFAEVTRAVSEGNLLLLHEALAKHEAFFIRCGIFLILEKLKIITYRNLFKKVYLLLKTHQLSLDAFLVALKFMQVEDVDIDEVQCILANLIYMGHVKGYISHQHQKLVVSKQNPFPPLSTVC
Chain of UniProt Q9NQR4 (Q9NQR4 whole entry, looked up): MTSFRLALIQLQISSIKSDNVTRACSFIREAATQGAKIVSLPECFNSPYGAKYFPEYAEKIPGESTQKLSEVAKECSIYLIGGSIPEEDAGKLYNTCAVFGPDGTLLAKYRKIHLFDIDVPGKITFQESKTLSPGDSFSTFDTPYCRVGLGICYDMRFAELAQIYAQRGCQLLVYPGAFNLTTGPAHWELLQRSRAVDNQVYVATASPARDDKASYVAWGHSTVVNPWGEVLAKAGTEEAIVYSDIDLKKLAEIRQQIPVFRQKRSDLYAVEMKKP
Chain of UniProt P61970 (P61970 whole entry, looked up): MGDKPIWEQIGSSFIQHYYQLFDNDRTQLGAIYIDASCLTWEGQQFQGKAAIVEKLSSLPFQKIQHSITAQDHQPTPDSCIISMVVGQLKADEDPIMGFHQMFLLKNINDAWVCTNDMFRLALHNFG

Each target was assayed with CC1Cc2ccccc2N1C(=O)C1CCCN(C1)C(=O)CCl (mixture of isomers) [TRIM25 ligand 11 (diastereomer mixture)] (assay: probe-labelled cysteine peptide fold change vs DMSO (competition) (log2 fold change); higher = less target engagement (more negative = stronger competition)). Details: 10 µM; THP-1; incubation time: 4 h.
For “PATZ1_Q9HBE1_297_EAGILPCGLCGK (UniProt Q9HBE1)”, the “probe-labelled cysteine peptide fold change” value was 0.00899. In the case of “PDLIM7_Q9NR12_370_MTWHVHCFTCAACK (UniProt Q9NR12)”, the “probe-labelled cysteine peptide fold change” value is reported as -0.0568. “NUDT4B_A0A024RBG1_28_AACLCFR<|>NUDT3_O95989_25_AACLCFR<|>NUDT10_Q8NFP7_24_AACLCFR<|>NUDT11_Q96G61_24_AACLCFR<|>NUDT4_Q9NZJ9_25_AACLCFR (UniProt Q9NZJ9+Q8NFP7+Q96G61+O95989)” was tested, and the “probe-labelled cysteine peptide fold change” value was 0.153. With “NUP155_O75694_667_HNGICIYFSR (UniProt O75694)” the “probe-labelled cysteine peptide fold change” value was -0.0348. For “NEDD4_P46934-4_4_ATCAVEVFGLLEDEENSR (UniProt P46934)”, the “probe-labelled cysteine peptide fold change” value was -0.669. “NVL_O15381_431_FDREICLGIPDEASR (UniProt O15381)” was tested, and the “probe-labelled cysteine peptide fold change” value was -0.0502. In the case of “NDUFB10_O96000_119_EGQNYQQNCIK (UniProt O96000)”, the “probe-labelled cysteine peptide fold change” value is reported as -0.0835. For “PAICS_P22234_100_CGETAFIAPQCEMIPIEWVCR (UniProt P22234)”, the “probe-labelled cysteine peptide fold change” value was 0.00496. In the case of “NUTF2_P61970_80_IQHSITAQDHQPTPDSCIISMVVGQLKADEDPIMGFHQMFLLK (UniProt P61970)”, the “probe-labelled cysteine peptide fold change” value is reported as -0.758. With “NOP58_Q9Y2X3_106_LNLSCIHSPVVNELMR (UniProt Q9Y2X3)” the “probe-labelled cysteine peptide fold change” value was 0.0103. “NUP160_Q12769_1042_QLVVVLCER (UniProt Q12769)” was tested, and the “probe-labelled cysteine peptide fold change” value was 0.25. “NUP210_Q8TEM1_746_FVCAPPSR (UniProt Q8TEM1)” was tested, and the “probe-labelled cysteine peptide fold change” value was 0.0568. In the case of “P3H1_Q32P28_123_CLGPPAAHSLSEEMELEFR (UniProt Q32P28)”, the “probe-labelled cysteine peptide fold change” value is reported as 0.411. For “NIT2_Q9NQR4_153_VGLGICYDMR (UniProt Q9NQR4)”, the “probe-labelled cysteine peptide fold change” value was -0.261. With “PAK2_Q13177_352_ECLQALEFLHANQVIHR (UniProt Q13177)” the “probe-labelled cysteine peptide fold change” value was 0.0134. In the case of “NT5DC2_Q9H857_475_FSDLYMASLSCLLNYR (UniProt Q9H857)”, the “probe-labelled cysteine peptide fold change” value is reported as 0.0123. For “NLRX1_Q86UT6_779_DLRDLLLHDQCQITTLR (UniProt Q86UT6)”, the “probe-labelled cysteine peptide fold change” value was -0.173. For “PDLIM1_O00151_286_HRHPECYVCTDCGTNLK (UniProt O00151)”, the “probe-labelled cysteine peptide fold change” value was 0.117. With “P4HB_P07237_397+400_NVFVEFYAPWCGHCK (UniProt P07237)” the “probe-labelled cysteine peptide fold change” value was -0.122. In the case of “PARP1_P09874_845_IEREGECQR (UniProt P09874)”, the “probe-labelled cysteine peptide fold change” value is reported as -0.00747. For “PARK7_Q99497_46_DPVQCSR (UniProt Q99497)”, the “probe-labelled cysteine peptide fold change” value was 0.105. “NF1_P21359_1016_LCQLVEVMMAR (UniProt P21359)” was tested, and the “probe-labelled cysteine peptide fold change” value was 0.0549. In the case of “OSBPL1A_Q9BXW6_520_DCGGGDALSNGIK (UniProt Q9BXW6)”, the “probe-labelled cysteine peptide fold change” value is reported as 0.00496. For “NET1_Q7Z628_267_GYCSNQLAAK (UniProt Q7Z628)”, the “probe-labelled cysteine peptide fold change” value was 0.0505. With “NUDC_Q9Y266_188_WTQTLSELDLAVPFCVNFR (UniProt Q9Y266)” the “probe-labelled cysteine peptide fold change” value was -0.0574. “NDRG3_Q9UGV2_30_NFQDFDCQEHDIETTHGVVHVTIR (UniProt Q9UGV2)” was tested, and the “probe-labelled cysteine peptide fold change” value was 0.0929. In the case of “PCID2_Q5JVF3_25_DGASCAELVSFK (UniProt Q5JVF3)”, the “probe-labelled cysteine peptide fold change” value is reported as -0.115. With “NCKIPSD_Q9NZQ3_138_QPNGVCR (UniProt Q9NZQ3)” the “probe-labelled cysteine peptide fold change” value was -0.0933. “NCOA7_Q8NI08_487_GALDLETCEK (UniProt Q8NI08)” was tested, and the “probe-labelled cysteine peptide fold change” value was -0.182. In the case of “OAS3_Q9Y6K5_350_AGCSGLGHPIQLDPNQK (UniProt Q9Y6K5)”, the “probe-labelled cysteine peptide fold change” value is reported as -0.0319. “NSUN5_Q96P11_308_YHEVHYILLDPSCSGSGMPSR (UniProt Q96P11)” was tested, and the “probe-labelled cysteine peptide fold change” value was -0.725. In the case of “NSUN5P1_Q3KNT7-3_149_AAAGACTPPCT<|>NSUN5_Q96P11-2_461_AAAGACTPPCT (UniProt Q96P11+Q3KNT7)”, the “probe-labelled cysteine peptide fold change” value is reported as 0.129. In the case of “P4HA1_P13674_293_QKYEMLCR (UniProt P13674)”, the “probe-labelled cysteine peptide fold change” value is reported as -0.0868. For “NID1_P14543_679_EGSPDALQNPCYIGTHGCDTNAACRPGPR (UniProt P14543)”, the “probe-labelled cysteine peptide fold change” value was 0.112. In the case of “NUP160_Q12769_529_NLQQEFWCK (UniProt Q12769)”, the “probe-labelled cysteine peptide fold change” value is reported as 0.248. For “NSUN6_Q8TEA1_242_ILDLCAAPGGK (UniProt Q8TEA1)”, the “probe-labelled cysteine peptide fold change” value was 0.157. For “NUP155_O75694_373_LYFSTCPFR (UniProt O75694)”, the “probe-labelled cysteine peptide fold change” value was 0.15. “NUS1_Q96E22_235_QKRPTDLDVDTLASLLSSNGCPDPDLVLK (UniProt Q96E22)” was tested, and the “probe-labelled cysteine peptide fold change” value was -0.332. With “NPM3_O75607_79_VEEEDDAEHVLALTMLCLTEGAKDECNVVEVVAR (UniProt O75607)” the “probe-labelled cysteine peptide fold change” value was -0.083. In the case of “NUP98_P52948_1711_HIQQVDCSGNDLEQLHIK (UniProt P52948)”, the “probe-labelled cysteine peptide fold change” value is reported as 0.207.
